Records with an inconclusive call do not appear. Active and inactive are the calls of the source. Calls come from the whole dose curve; as a rule, active = well fitted inhibition curve with a large enough effect; inconclusive = small, poorly fitted or top-dose-only effect; inactive = flat fitted curve, though single readings scatter.
What was measured:
Assay in all cases: qHTS profiling for inhibitors of Plasmodium falciparum proliferation (AID 504749); note: nearly all actives have a fitted effect of over 60% in size
Settings in all cases: P. falciparum in erythrocytes, SYBR Green DNA, 72 h; series mostly up to 28.7 µM
CP250 = test system: CP250
Summary of the method: (§1)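 Parasite proliferation within erythrocytes, 72 h exposure. Endpoint: SYBR Green I fluorescence after overnight lysis at room temperature. Controls: 0.29 uM artemisinin, DMSO.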

CP252 = test system: CP252
Summary of the method: as §1

CP256 = test system: CP256
Summary of the method: as §1

CP262 = test system: CP262
Summary of the method: as §1

CP265 = test system: CP265
Summary of the method: as §1

CP266 = test system: CP266
Summary of the method: as §1

CP268 = test system: CP268
Summary of the method: as §1

CP269 = test system: CP269
Summary of the method: as §1

CP286 = test system: CP286
Summary of the method: as §1

CP260 = test system: CP260
Summary of the method: as §1

Measured: Potency
Potency is the fitted concentration of half-maximal effect.

CCCCC[C@H](O)/C=C/[C@H]1[C@H](O)CC(=O)[C@@H]1C/C=C\CCCC(=O)O
not listed: CP260
inactive: all other assays above

OCc1ccccc1
inactive: CP252 | CP262 | CP266
active: CP250 10 µM | CP256 12.6 µM

CN1CCc2c(c3ccccc3n2Cc2ccccc2)C1
not listed: CP262 | CP268 | CP269
inactive: all other assays above

OCC(O)CO
not listed: CP262
inactive: all other assays above

CO/N=C(\C(=O)N[C@@H]1C(=O)N2C(C(=O)[O-])=C(C[n+]3cccc4c3CCC4)CS[C@H]12)c1csc(N)n1
not listed: CP268 | CP260
inactive: all other assays above

Cc1cc(-c2ccc(N=Nc3ccc4c(S(=O)(=O)O)cc(S(=O)(=O)O)c(N)c4c3O)c(C)c2)ccc1N=Nc1ccc2c(S(=O)(=O)O)cc(S(=O)(=O)O)c(N)c2c1O
not listed: CP260
inactive: all other assays above

CC(C)NCC(O)COc1ccccc1-n1cccc1 (configuration not stated)
not listed: CP260
inactive: all other assays above

CCC(C(=O)NC(N)=O)c1ccccc1 (configuration not stated)
not listed: CP260
inactive: all other assays above

C[Si](C)(C)O[Si](C)(C)C
not listed: CP262 | CP266
inactive: all other assays above

C(=C\c1ccncc1)/c1ccccc1
not listed: CP262
inactive: all other assays above

NC(=O)CC[C@@H]1NC(=O)[C@H](Cc2ccccc2)NC(=O)[C@H](Cc2ccc(O)cc2)NC(=O)[C@@H](N)CSSC[C@@H](C(=O)N2CCC[C@H]2C(=O)N[C@@H](CCCN=C(N)N)C(=O)NCC(N)=O)NC(=O)[C@H](CC(N)=O)NC1=O
active: CP260 2.24 µM
not listed: CP265
inactive: all other assays above

CCc1ncnc2cc(OC)c(OC)cc12
not listed: CP260
inactive: all other assays above

Cc1c(C)c2c(c(C)c1OC(=O)CCC(=O)O)CC[C@@](C)(CCC[C@H](C)CCC[C@H](C)CCCC(C)C)O2
not listed: CP266 | CP286 | CP260
inactive: all other assays above

Cn1cc(NC(=O)c2cc(NC(=O)c3cc(NC=O)cn3C)cn2C)cc1C(=O)NCCC(=N)N
active: CP250 7.94 µM | CP252 8.91 µM | CP256 11.2 µM | CP260 12.6 µM | CP265 11.2 µM | CP268 9.53 µM | CP269 7.57 µM | CP286 3.98 µM

CCN(CC)CCOc1ccc2nc(N(C)C)sc2c1
not listed: CP262
inactive: all other assays above

Oc1cccc(O)c1O
inactive: CP250 | CP252 | CP256 | CP266

O.O.O.O.O.O.O.O=S(=O)([O-])[O-].[Co+2]
active: CP250 11.2 µM | CP252 11.2 µM | CP256 8.91 µM | CP260 10 µM | CP265 11.2 µM | CP269 7.57 µM | CP286 10 µM

CCOC(=O)c1c[nH]c2cc(OCC(C)C)c(OCC(C)C)cc2c1=O
active: CP250 0.0794 µM | CP252 0.0891 µM | CP256 0.0708 µM | CP260 0.0708 µM | CP265 0.0891 µM | CP268 0.135 µM | CP286 0.0708 µM

CCCCC
not listed: CP262
inactive: all other assays above

Cc1nc(NS(=O)(=O)c2ccc(N)cc2)nc(C)c1Br
not listed: CP262 | CP260
inactive: all other assays above

O=C(CCCN1CCC(C(=O)c2ccc(F)cc2)CC1)c1ccc(F)cc1
inactive: CP250 | CP252 | CP256 | CP262 | CP265 | CP266

CCCCCCCCCCCC(=O)N(CCO)CCO
not listed: CP262 | CP268
inactive: all other assays above

CN(Cc1ccccc1)Cc1ccccc1
not listed: CP260
inactive: all other assays above

CC12CCC(C[N+](C)(CCC[N+](C)(C)C)C1)C2(C)C (configuration not stated)
not listed: CP262
inactive: all other assays above

CCCCC(CC)CCC(CC(C)C)OS(=O)(=O)O (configuration not stated)
not listed: CP260
inactive: all other assays above

Cc1cccc(Nc2ncccc2C(=O)O)c1C
not listed: CP260
inactive: all other assays above

O=[n+]1ccn([O-])c2ccccc21
not listed: CP260
inactive: all other assays above

O=[N+]([O-])c1c(Cl)cccc1-c1c[nH]cc1Cl
not listed: CP260
inactive: all other assays above

O=c1[nH]c(=O)n([C@H]2C[C@H](O)[C@@H](CO)O2)cc1/C=C/Br
not listed: CP260
inactive: all other assays above

CC(=O)NCCCS(=O)(=O)O
not listed: CP260
inactive: all other assays above

CC(=O)Oc1cc(C(F)(F)F)ccc1C(=O)O
not listed: CP260
inactive: all other assays above

CCCCC[C@H](O)/C=C/[C@@H]1[C@H]2C/C(=C/CCCC(=O)O)O[C@H]2C[C@H]1O
not listed: CP260
inactive: all other assays above

C[C@@](Cc1ccc(O)c(O)c1)(NN)C(=O)O
not listed: CP260
inactive: all other assays above

CNC(=O)[C@H](Cc1c[nH]c2ccccc12)NC(=O)[C@@H](CC(=O)NO)CC(C)C
inactive: CP252

NC(=S)N=Nc1ccc(NN=C(N)N)cc1
active: CP252 8.91 µM | CP256 1.58 µM | CP260 7.94 µM | CP262 6.01 µM | CP265 12.6 µM | CP268 9.53 µM | CP269 6.75 µM | CP286 4.47 µM

C=CC[N+]1([C@H]2C[C@H]3[C@@H]4CC[C@H]5C[C@H](O)[C@@H](N6CCOCC6)C[C@]5(C)[C@H]4CC[C@]3(C)[C@H]2OC(C)=O)CCCC1
active: CP256 11.2 µM

C[C@]12CCC(=O)C[C@@H]1CC[C@@H]1[C@@H]2CC[C@]2(C)C=CC[C@@H]12
not listed: CP250 | CP286 | CP260
inactive: all other assays above

CCOc1cc(-c2nccc3cc(OC)c(OC)cc23)cc(OCC)c1OCC
active: CP286 8.91 µM

C/C(=C\C(=O)OCCCCCCCCC(=O)O)C[C@@H]1OC[C@H](C[C@@H]2O[C@H]2[C@@H](C)[C@H](C)O)[C@@H](O)[C@H]1O
active: CP256 0.316 µM | CP269 0.239 µM

Cc1cc(-c2ccc(N=Nc3c(S(=O)(=O)O)cc4cc(S(=O)(=O)O)cc(N)c4c3O)c(C)c2)ccc1N=Nc1c(S(=O)(=O)O)cc2cc(S(=O)(=O)O)cc(N)c2c1O
not listed: CP250 | CP268 | CP260
inactive: all other assays above

O[C@@H]([C@H](O)[C@H](O)CBr)[C@H](O)CBr
not listed: CP256
inactive: all other assays above

O=c1n(CC2CO2)c(=O)n(CC2CO2)c(=O)n1CC1CO1 (configuration not stated)
inactive: CP256 | CP266 | CP269

CC[C@H]1OC(=O)[C@H](C)[C@@H](O[C@H]2C[C@@](C)(OC)[C@@H](O)[C@H](C)O2)C(C)[C@@H](O[C@@H]2O[C@H](C)C[C@H](N(C)C)[C@@H]2O)[C@](C)(OC)C[C@@H](C)C(=O)[C@H](C)[C@@H](O)[C@]1(C)O (some centres not stated)
active: CP256 1.26 µM | CP260 5.62 µM | CP286 8.91 µM
not listed: CP250 | CP262
inactive: all other assays above

O=C(c1cc2ccccc2o1)N1CCN(Cc2ccccc2)CC1
inactive: CP266
active: CP256 10 µM | CP265 8.91 µM
